This is an account of results in PubChem BioAssay AID626 (Vanderbilt High Throughput Screening Facility, 2007).

Out of some 64,000 compounds screened, about 1,900 (3%) were called active. Shown is part of a subset that was picked to be rich in actives. Values without a mark were called inactive.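 The calls were made as follows: active = fluorescence rise, raw or as B-score row- and column-corrected plate score, outside the 99.7% band of its plate's samples, either direction; inactive = the rest.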

The experiment deals with Muscarinic acetylcholine receptor M1. The experiment in a line: M1 muscarinic receptor agonists, primary screen, CHO-M1 cells, Fluo-4 calcium, agonist mode (AID 626). The settings on record: Fluo-4 calcium fluorescence, at 10 µM, active compounds read high.
On to `CCOC(=O)N1CC=C2C(C#N)=C(N)C(C#N)(C#N)[C@H](c3cccs3)[C@H]2C1`, for which the B-score is 3.8.

Turning to `COC(=O)c1ccccc1NC(=O)c1cncc(Br)c1`, the B-score was 0.529.

With `CCC(=O)N1c2ccc(S(=O)(=O)CCC(=O)N3CCN(c4ccccc4)CC3)cc2CC1C` (configuration not stated), the B-score was -2.01.

Turning to `COc1ccccc1N1CCN(C(=O)c2c(-c3c(Cl)cccc3Cl)noc2C)CC1`, the B-score was 4.97 (active).

Turning to `CCSc1ncnc2c(C#N)c3n(c12)CCCCC3`, the B-score was -0.0416.

As to `COc1ccc(CCNc2ncnc3nc[nH]c23)cc1OC`, the B-score is -0.961.

Take `O=C(Nc1cccc(NC(=O)N2CCN(c3ccccc3)CC2)c1)N1CCN(c2ccccc2)CC1`: the B-score was 5.66 (active).

On to `CCOC(=O)Nc1ccc2c(c1)N(C(=O)CN1CCN3CCCC3C1)c1ccccc1CC2` (configuration not stated), for which the B-score is 0.0902.

Take `N#Cc1c(NC(=O)CCCN2C(=O)c3ccccc3C2=O)oc(-c2ccccc2)c1-c1ccccc1`: the B-score was -0.449.

In the case of `CCN1C(=O)CS/C1=N\c1nccs1`, the B-score was 0.514.

As for `COC(=O)c1ccc(CSc2nc3ccccc3c(=O)n2-c2cccc(OC)c2)o1`, the B-score was 3.63 (active).

Consider `CN1CCC2(CC1)NC(=O)NC2=O`, for which the B-score was -0.874.

With `NS(=O)(=O)c1ccc(NS(=O)(=O)/C=C/c2ccccc2)cc1`, the B-score was -0.0855.

Consider `O=C(Nc1ccc(F)cc1)c1cccnc1N1CCOCC1`, for which the B-score was 0.0065.

`CCOC(=O)c1ccc(NC(=O)Cn2nnc(-c3ccc(C)cc3)n2)cc1`: the B-score was -0.837.

As for `COc1cc(OC)cc(C(=O)NCCSCc2ccco2)c1`, the B-score is -0.317.

Take `Cc1ccc(F)cc1NC(=O)c1ccc2c(c1)OCO2`: the B-score is 0.368.

As for `Cn1c(=O)c2c(nc(SCC(=O)Nc3ccccc3N3CCCCC3)n2C)n(C)c1=O`, the B-score is 6.49 (active).

Consider `O=C(Nc1ccccc1)c1cccnc1Nc1ccccc1`, for which the B-score was 1.29.

Regarding `COCCOC(=O)C1=C(C)NC(=O)CC1c1cc2c(cc1Br)OCO2` (configuration not stated), the B-score was 0.114.

In the case of `CC(C)C1Cc2c(sc3c2c(=O)n(-c2ccccc2)c2nncn32)CO1` (configuration not stated), the B-score is -0.132.

On to `Cc1ccc2cc(C#N)c(SCC(=O)NCC3CCCO3)nc2c1C` (configuration not stated), for which the B-score is 0.58.

Take `CCOc1ccc2nc(N3CCCN(C(=O)Nc4ccccc4C)CC3)c(C#N)cc2c1`: the B-score was 49.3 (active).

For the compound `CN1CCCC(OC(=O)COc2ccc(Br)cc2)C1` (configuration not stated), the B-score is 2.29.

For `O=C(NCc1ccccn1)c1cc2ccccc2oc1=O`, the B-score is -0.243.

Take `COc1ccc2[nH]c(=O)c(CN(CC3CCCO3)C(=O)Nc3ccccc3)cc2c1` (configuration not stated): the B-score was 2.9 (active).

Consider `N#CC1=C(N)Oc2c(sc3ccccc23)C1c1ccco1` (configuration not stated), for which the B-score was 52 (active).

Regarding `O=C(NCc1ccccn1)c1ccc2nc(-c3ccco3)c(-c3ccco3)nc2c1`, the B-score was 3.06 (active).

Consider `O=C(Nc1nc(-c2ccncc2)cs1)C1COc2ccccc2O1` (configuration not stated), for which the B-score was -1.04.

For the compound `O=S(=O)(NCC1CCCO1)c1ccc2ccccc2c1` (configuration not stated), the B-score was 0.554.

For `CC(=O)Nc1ccc(S(=O)(=O)N2CCN(CCCOc3cc(C)ccc3C)CC2)cc1`, the B-score is -0.692.

In the case of `COc1ccc(N(C(=O)c2cccnc2)S(=O)(=O)c2ccc3c(c2)n(C)c(=O)n3C)cc1`, the B-score is 3.89 (active).

As for `Cc1ccccc1Nc1nnc(C)c(=O)[nH]1`, the B-score is -0.209.

`O=C(NCc1cn2ccsc2n1)Nc1cccc(Cl)c1`: the B-score is -0.0716.

Regarding `CCOC(=O)Cn1c(=O)oc2cc(S(=O)(=O)N(C)Cc3ccco3)ccc21`, the B-score was -0.339.

For `COc1ccc(C(=O)CSc2nccc(=O)[nH]2)cc1`, the B-score is 1.27.

Turning to `COCCn1c(-c2ccc(OC)c(OC)c2)nc2ccccc21`, the B-score was 0.157.

In the case of `COc1ccc2[nH]c(=O)c(CN(Cc3nnnn3CCc3ccccc3)CC3CCCO3)cc2c1` (configuration not stated), the B-score was 0.197.

`COc1ccc(Cn2nnc3c(=O)[nH]c(C4CCN(C(=O)c5ccccc5Cl)CC4)nc32)cc1`: the B-score was -0.0421.

Take `COC(=O)c1ccc(NC(=O)c2ccco2)cc1`: the B-score is -0.218.

On to `Cn1c(=O)c2c(ncn2CC(=O)N2CCN(c3ccccc3)CC2)n(C)c1=O`, for which the B-score was 0.437.

Take `N/C(=N\c1nc2ccccc2o1)NC(=O)C(Cc1ccccc1)N1C(=O)c2ccccc2C1=O` (configuration not stated): the B-score is 2.31.

Consider `N#CCCN1CCN(S(=O)(=O)c2ccc(S(=O)(=O)N3CCCC3)cc2)CC1`, for which the B-score is 0.0676.

Consider `Cc1cccc2cc(CN(Cc3nnnn3Cc3ccccc3)C3CCCC3)c(=O)[nH]c12`, for which the B-score was 0.299.

On to `Cc1nc(CNS(=O)(=O)c2cccnc2)cs1`, for which the B-score is 0.163.

As for `CCCCn1c(SCC(=O)NCC2CCCO2)nc2ccc(N3CCOCC3)cc2c1=O` (configuration not stated), the B-score is 0.658.

Turning to `CC(=O)c1ccc(-n2nnnc2SCC(=O)N2CCN(C(=O)c3ccco3)CC2)cc1`, the B-score was 0.19.

In the case of `Cc1ccc(NC2=NC(c3ccccc3)n3c(nc(C)cc3=O)N2)cc1` (configuration not stated), the B-score is -0.0683.

Turning to `CCc1ccc(N(CC)c2ncnc3nc[nH]c23)cc1`, the B-score was 0.205.

On to `Cc1cccn2c(=O)c3cc(C#N)c(=O)n(CCCN4CCOCC4)c3nc12`, for which the B-score was -0.675.

For the compound `COc1ccc(S(=O)(=O)N2CCN(C(=O)c3cccs3)CC2)cc1OC`, the B-score was -1.5.

As for `Cc1nn(C(=O)c2ccoc2C)c(N)c1-c1ccccc1`, the B-score is 0.366.

On to `Cc1ccc(S(=O)(=O)NCc2csc(C)n2)c(C)c1`, for which the B-score was -0.841.

Consider `Cc1ccc(CNC(=O)CN2CCN(Cc3ccc(Cl)cc3)C2=O)cc1`, for which the B-score was -0.559.

Consider `CCOC(=O)C1=C(C)NC(C)=C(C(=O)OCC)C1c1ccccn1`, for which the B-score is -0.0841.

Consider `O=C(Cn1cc(C(=O)c2cccs2)c2ccccc21)NCc1cccs1`, for which the B-score was 5.61 (active).

On to `CSCCC(NC(=O)C1CCC(C)CC1)C(=O)NCc1ccco1` (configuration not stated), for which the B-score was -0.577.

In the case of `Cc1cc(NC(=O)COC(=O)c2ccc(F)c(S(=O)(=O)N3CCOCC3)c2)no1`, the B-score is 0.164.

Regarding `CCCC(=O)NC(C)C(c1cccs1)N1CCN(c2ccccc2)CC1` (configuration not stated), the B-score was -0.223.

Consider `CCOc1ccc(S(=O)(=O)N(CC(=O)O)c2ccccc2)cc1`, for which the B-score was 0.254.

For the compound `Nc1ccc(SCCN2C(=O)c3ccccc3C2=O)cc1`, the B-score was 13.8 (active).

Consider `O=C1NC(Nc2nc3ccccc3s2)(C(F)(F)F)C(=O)N1C1CCCCC1` (configuration not stated), for which the B-score is -0.752.
